This is an account of results in the supplement of paper PMC9135407.

“And” between values parts separate entries of the source, which are not always exact repeats. Equal entries are not always repeated. Structures can show the parent of a compound that is named as a salt. About 620 (11%) of roughly 5,800 compounds showed activity. Shown is part of a subset that was picked to be rich in actives. A number with no mark means an inactive call.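 The calls were made as follows: active = score above a cut-off or among the top three wells of a plate; in these data no inactive exceeds 0.85.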

The test relates to primary human hepatic stellate cells (donor 1). As to the kind of experiment: scaled lipid accumulation score (0 = DMSO-like, 1 = nortriptyline-like); higher = stronger HSC inactivation (lipid re-accumulation), active = hit call of the paper. The settings on record: 48 h.
The mark [1] stands for this setting: library stock concentration: 1 mM.
The mark [2] stands for this setting: library stock concentration: 6.9 mM.
[3] abbreviates: library stock concentration: 10 mM.
[4] abbreviates: library stock concentration: 3.33 mM.
Where [5] appears, read: library stock concentration: 9.4 mM.

Regarding `CCCCCCCCCCCCCCCCSP(=O)([O-])OCC[N+](C)(C)C` [thio-Miltefosine], the “scaled lipid accumulation score” value under setting [1] was ≤ 0.
On the same count and under the same terms, the result for `CCCCC/C=C\C/C=C\C/C=C\C/C=C\CCCC(=O)NCc1ccoc1` reads ≤ 0.
On to `CCCCC(C#N)(Cn1cncn1)c1ccc(Cl)cc1` (centres undefined) [Myclobutanil], for which the “scaled lipid accumulation score” value under setting [2] was ≤ 0.
As for `[O-][n+]1ccccc1[S-].[O-][n+]1ccccc1[S-].[Zn+2]` [Pyrithione zinc], the “scaled lipid accumulation score” value reads like this: (library stock concentration: 6.3 mM) 0.435; under setting [3], 0.127.
Regarding `Fc1cc(F)c2c(c1)[C@H]1C=CC[C@@H]1C(c1cccnc1)N2` (some centres undefined) [Golgicide A], the “scaled lipid accumulation score” value was 0.872 (active) under setting [4] and 1.03 (active) under setting [3].
With `c1cncc([C@@H]2CCCCN2)c1` [Anabasine], the “scaled lipid accumulation score” value was ≤ 0.
In the case of `c1cncc([C@@H]2CCCN2)c1` [Nornicotine], the “scaled lipid accumulation score” value under setting [3] was ≤ 0.
Turning to `C[C@H](CCC(=O)O)C[C@H](C)C[C@H](C)C(=O)/C=C(\O)[C@H](C)C[C@H](C)C/C=C/[C@@H](C)[C@@H](O)[C@@H](C)[C@@H](O)C[C@@H]1CC[C@@](C)([C@H]2CC[C@@](C)([C@@H](C)O)O2)O1` [Ionomycin], the “scaled lipid accumulation score” value (library stock concentration: 7.1 mM) was 0.48.
`O=C1CN=C(c2ccccc2)c2cc([N+](=O)[O-])ccc2N1` [Nitrazepam]: the “scaled lipid accumulation score” value under setting [3] is ≤ 0.
Same read-out and setting: the result for `COc1ccc2[nH]cc(CCN)c2c1` [O-Methylserotonin hydrochloride] reads ≤ -0.055.
The same measure, in the same setting: the result for `COc1ccc(CNC(=O)/C=C/c2ccc3[nH]cc(CCN(C)C)c3c2)cc1` [listing 1 of 2 here] reads 1.03 (active).
On to `COc1ccc2[nH]cc(CCN)c2c1` [5-Methoxytryptamine], for which the “scaled lipid accumulation score” value under setting [3] was ≤ 0.
For `COc1ccc(CNC(=O)/C=C/c2ccc3[nH]cc(CCN(C)C)c3c2)cc1` [listing 2 of 2 here], the “scaled lipid accumulation score” value under setting [3] is 0.736.
As for `O[C@H]1[C@H](O)[C@@H](O)CN2CC[C@H](O)[C@H]12` [Castanospermine], the “scaled lipid accumulation score” value reads like this: under setting [3], ≤ 0; (library stock concentration: 26.4 mM) 0.125.
For the compound `CCCCCC=CCC=CCC=CCC=CCCCC(=O)NCC(O)CC(=O)O` (centres undefined) [N-Arachidonoyl-3-hydroxy-.gamma.-Aminobutyric Acid], the “scaled lipid accumulation score” value under setting [1] was ≤ 0.
Consider `CC[C@H]1CN2CC[C@H]1C[C@H]2[C@H](O)c1ccnc2ccc(OC)cc12` [Hydroquinine hydrobromide hydrate], for which the “scaled lipid accumulation score” value was ≤ 0.
With `CCCC[C@H]1C(=O)O[C@H](C)[C@H](NC(=O)c2cccc(NC=O)c2OC)C(=O)O[C@@H](C)[C@@H]1OC(=O)CC(C)C` [2-methoxyantimycin A3], the “scaled lipid accumulation score” value under setting [5] was 0.292.
Take `CC(C)(C)c1cc(C=C(C#N)C#N)cc(C(C)(C)C)c1O` [Tyrphostin A9]: the “scaled lipid accumulation score” value under setting [3] was 0.728.
As to `CC(C)(C)c1cc(C=C(C#N)C#N)cc(C(C)(C)C)c1O` [Tyrphostin 9] [listing 1 of 2 here], the “scaled lipid accumulation score” value is 0.175 under setting [4] and 0.752 (library stock concentration: 17.7 mM).
For `CC(C)(C)c1cc(C=C(C#N)C#N)cc(C(C)(C)C)c1O` [Tyrphostin 9] [listing 2 of 2 here], the “scaled lipid accumulation score” value under setting [3] was 1.27 (active).
For the compound `CC(C)(C)c1cc(C=C(C#N)C#N)cc(Br)c1O`, the “scaled lipid accumulation score” value under setting [4] is ≤ 0 and the “scaled lipid accumulation score” value under setting [3] is ≤ 0.
Consider `C[C@]12CC[C@H]3[C@@H](CCC4=CC(=O)CC[C@@]43C)[C@@H]1CC[C@@H]2O` [Testosterone], for which the “scaled lipid accumulation score” value is 0.032 under setting [2]; 0.108 and 0.479 under setting [3].
On to `Oc1cc2c(cc1O)[C@H]1c3ccccc3CN[C@@H]1CC2` (racemic) [Dihydrexidine hydrochloride], for which the “scaled lipid accumulation score” value under setting [3] was 0.823.
On the same count and under the same terms, the result for `CCCC[N+]1(C)[C@@H]2C[C@@H](OC(=O)[C@H](CO)c3ccccc3)C[C@H]1[C@@H]1O[C@@H]12` (single isomer, unassigned; (-)) [(-)-Scopolamine,n-Butyl-, bromide] reads ≤ 0; that for `CC(N)Cc1c[nH]c2ccc(O)cc12` (stereo not drawn) [alpha-Methyl-5-hydroxytryptamine maleate], ≤ -0.055; that for `CC(N)Cc1c[nH]c2ccc(O)cc12` (centres undefined), ≤ 0.
Turning to `CC(N)Cc1c[nH]c2ccc(OCc3cccs3)cc12` (centres undefined), under setting [1], the “scaled lipid accumulation score” value is 0.315.
For `CCCCCCCCCOc1ccc2[nH]cc(CCN)c2c1` [5-Nonyloxytryptamine], the “scaled lipid accumulation score” value (library stock concentration: 9.9 mM) was 0.5.
On to `CNCCc1c[nH]c2ccc(O)cc12` [N-omega-Methyl-5-hydroxytryptamine oxalate salt], for which the “scaled lipid accumulation score” value under setting [3] was ≤ -0.055.
On the same count and under the same terms, the result for `CC(N)Cc1c[nH]c2ccc(OCc3cccs3)cc12.Cl` (centres undefined) reads 1.18 (active).
Turning to `CC(N)Cc1c[nH]c2ccc(OCc3cccs3)cc12.Cl` (centres undefined) [BW 723C86 hydrochloride], the “scaled lipid accumulation score” value under setting [3] was 1.3 (active).
For the compound `CN1CCC2=C[C@H](O)[C@H]3OC(=O)c4cc5c(cc4[C@H]3[C@@H]21)OCO5` [Hippeastrine hydrobromide], the “scaled lipid accumulation score” value is ≤ 0.
Regarding `O=S(=O)(c1c(O)c(Cl)cc(Cl)c1Cl)c1c(O)c(Cl)cc(Cl)c1Cl` [p38 MAP Kinase Inhibitor IV], the “scaled lipid accumulation score” value under setting [4] is ≤ 0.
For `CCCCC/C=C\C/C=C\C/C=C\C/C=C\CCCC(=O)NCCS(=O)(=O)O` [N-Arachidonoyl Taurine], the “scaled lipid accumulation score” value under setting [1] is 0.01.
Consider `O=C1C2CCN(CC2)C1(CO)CO` [listing 1 of 2 here], for which the “scaled lipid accumulation score” value is ≤ 0 under setting [1] and 0.045 under setting [3].
Consider `O=C1C2CCN(CC2)C1(CO)CO` [listing 2 of 2 here], for which, where the note is “library stock concentration: 27 mM”, the “scaled lipid accumulation score” value was 0.911 (active).
Take `CC(=O)C1=C(O)[C@@H]2[C@H]3c4c[nH]c5cccc(c45)C[C@H]3C(C)(C)N2C1=O` [Cyclopiazonic acid]: the “scaled lipid accumulation score” value (library stock concentration: 14.9 mM) is 0.019.
As for `CC(=O)C1=C(O)[C@@H]2[C@H]3c4c[nH]c5cccc(c45)C[C@H]3C(C)(C)N2C1=O` [Cyclopiazonic Acid], under setting [3], the “scaled lipid accumulation score” value was 0.021.
In the case of `BrC1C(Br)C(Br)C(Br)C(Br)C1Br` (centres undefined) [1,2,3,4,5,6-Hexabromocyclohexane], under setting [3], the “scaled lipid accumulation score” value was ≤ -0.001.
As to `CC1=C2C[C@H]3[C@@H](CC=C4C[C@@H](O)CC[C@@]43C)[C@@H]2CC[C@]12O[C@@H]1C[C@H](C)CN[C@H]1[C@H]2C` [Cyclopamine], under “library stock concentration: 12.1 mM”, the “scaled lipid accumulation score” value was 0.19.
Regarding `COC(=O)/C=C/C(=O)N[C@@H]1CC[C@@]2(O)[C@H]3Cc4ccc(O)c5c4[C@@]2(CCN3CC2CC2)[C@H]1O5`, under setting [3], the “scaled lipid accumulation score” value is 0.325.
Still for that read-out and setting: the result for `COc1ccc2c3c([nH]c2c1)C(C)=NCC3` [Harmaline] reads 0.389.
Take `COc1ccc2c3c([nH]c2c1)C(C)=NCC3` [Harmaline hydrochloride dihydrate]: the “scaled lipid accumulation score” value is 0.371.
The same measure, in the same setting: the result for `CC1=NCCc2c1[nH]c1cc(O)ccc21.Cl.O.O` [Harmalol hydrochloride dihydrate] reads 0.979 (active).
Turning to `CC1=NCCc2c1[nH]c1cc(O)ccc21` [Harmalol hydrochloride], under setting [3], the “scaled lipid accumulation score” value was ≤ 0.
Take `COC1=C[C@@H]2C3=C([C@@H]2C1=O)[C@@H](NC(C)=O)CCc1cc(OC)c(OC)c(OC)c13` [Lumicolchicine gamma]: the “scaled lipid accumulation score” value was ≤ 0.
Consider `c1ccc(C2CNCc3ccccc32)cc1` (centres undefined) [4-Phenyl-1,2,3,4-tetrahydroisoquinoline hydrochloride], for which, under setting [3], the “scaled lipid accumulation score” value is 0.217.
With `c1ccc(CCCN2CCN(CCOC(c3ccccc3)c3ccccc3)CC2)cc1`, the “scaled lipid accumulation score” value under setting [3] was ≤ -0.07 and 0.566.
On the same count and under the same terms, the result for `Fc1ccc(C(OCCN2CCN(CCCc3ccccc3)CC2)c2ccc(F)cc2)cc1` reads ≤ -0.061; that for `Fc1ccc(C(OCCN2CCN(C/C=C/c3ccccc3)CC2)c2ccc(F)cc2)cc1`, 0.507.
Turning to `Cl.Cl.Fc1ccc(C(OCCN2CCN(CCCc3ccccc3)CC2)c2ccc(F)cc2)cc1` [listing 1 of 2 here], the “scaled lipid accumulation score” value was 0.864 (active).
With `Cl.Cl.Fc1ccc(C(OCCN2CCN(CCCc3ccccc3)CC2)c2ccc(F)cc2)cc1` [listing 2 of 2 here], the “scaled lipid accumulation score” value under setting [3] was 0.942 (active).
For `Clc1ccc(C(OCCN2CCCCC2)c2ccccc2)cc1` (centres undefined) [Cloperastine hydrochloride], the “scaled lipid accumulation score” value is 0.488. Also, the “scaled lipid accumulation score” value under setting [3] was 0.544.
`CC(N)Cc1cccc(C(F)(F)F)c1` (single isomer, unassigned; (+)) [(+)-Norfenfluramine hydrochloride]: the “scaled lipid accumulation score” value under setting [3] was 0.072.
Turning to `CC(=O)[O][Hg][c]1ccccc1` [Phenylmercuric acetate], the “scaled lipid accumulation score” value reads like this: (library stock concentration: 5.9 mM) 0.512; under setting [3], 0.358.
Turning to `O=[N+]([O-])OCC(CO[N+](=O)[O-])O[N+](=O)[O-]` [Nitroglycerin], the “scaled lipid accumulation score” value (library stock concentration: 8.8 mM) was 0.395.
Consider `CCCCC/C=C\C/C=C\C/C=C\C/C=C\CCCC(=O)NCCc1ccc(O)c(O)c1` [N-Arachidonoyl Dopamine], for which the “scaled lipid accumulation score” value under setting [1] is ≤ 0.
Still for that read-out and setting: the result for `CCCCC/C=C\C/C=C\C/C=C\C/C=C\CCCC(=O)N[C@H](C)COP(=O)(O)O` [R-1 Methanandamide Phosphate] reads ≤ 0.
Turning to `Cc1[nH]c2ccc(Cl)cc2c1C1=CCNCC1.Cl`, under setting [3], the “scaled lipid accumulation score” value was 1.1 (active).
With `C#CCOC(=O)C1=CCCN(C)C1` [Arecaidine propargyl ester hydrobromide], under setting [3], the “scaled lipid accumulation score” value is ≤ 0.
The same measure, in the same setting: the result for `C#CCOC(=O)C1=CCCN(C)C1` [Arecaidine propargyl ester tosylate] reads ≤ 0; that for `C[C@]12CCC(=O)C=C1CC[C@@H]1[C@@H]2CC[C@@]2(C)[C@H]1CC[C@]2(C)O` [Methyltestosterone], 0.073.
As to `COc1ccc2c(c1)[nH]c1c(C)nccc12` [Harmine] [listing 1 of 2 here], the “scaled lipid accumulation score” value under setting [5] is 0.851 (active).
Turning to `COc1ccc2c(c1)[nH]c1c(C)nccc12` [Harmine] [listing 2 of 2 here], the “scaled lipid accumulation score” value is 0.141 under setting [1] and 0.762 under setting [3].
For the compound `Cc1nccc2c1[nH]c1cc(O)ccc12` [Harmol hydrochloride], the “scaled lipid accumulation score” value under setting [3] was ≤ 0.
Same read-out and setting: the result for `Cc1nccc2c1[nH]c1ccccc12` [Harmane] reads 0.671.
Regarding `COc1ccc2[nH]c3c(c2c1)CCN=C3C` [Methoxy-6-harmalan], the “scaled lipid accumulation score” value was 0.039.
On the same count and under the same terms, the result for `Cc1nccc2c1[nH]c1ccccc12` [Harmane hydrochloride] reads 0.089; that for `COc1ccc2c(c1)[nH]c1c(C)nccc12.Cl` [Harmine hydrochloride], 0.89 (active).
